# Measurements taken from PubChem BioAssay AID686979 (National Center for Advancing Translational Sciences (NCATS), 2013).
# Among all 420,000 compounds or so, about 50,000 (12%) were called active. Not shown: some 26% with an inconclusive outcome. Calls come from the whole dose curve; as a rule, active = well fitted inhibition curve with a large enough effect; inconclusive = small, poorly fitted or top-dose-only effect; inactive = flat fitted curve, though single readings scatter. The full list was thinned out, with actives kept by preference. Where a SMILES comes first, the peptide text is derived from it. [ ]: non-standard residue; d: D form. ξ: configuration not given here. ξM = CSCCC(N)C(=O)O
# Assay: qHTS for Inhibitors of human tyrosyl-DNA phosphodiesterase 1 (TDP1): qHTS in cells in presence of CPT; note: nearly all actives have a fitted effect of over 55% in size
# Conditions: chicken DT40 Tdp1-/-;hTDP1 cells + 20 nM CPT, ATP luminescence, 48 h; series mostly up to 46.2 µM; activity change, negative = growth inhibition: at the top concentration
# Method in brief: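 Chicken DT40 Tdp1-/- cells stably complemented with human TDP1 were seeded at 400 cells/well in medium containing 20 nM camptothecin, exposed to pin-transferred compounds, and grown at 37 °C for at least 48 hr. Viability was read as ATP luminescence.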
# % is set by controls: 0 for no effect and ±100 for the full control effect; potency is the fitted concentration of half-maximal effect.
Compound,"activity change, negative = growth inhibition",Potency
COCCN(C(=O)c1ccco1)c1nnc(-c2ccc(OC)cc2)s1,-8.51% (inactive),–
CCC(C)C(NC(=O)C1CCC(=O)N1C(=O)OCc1ccccc1)C(=O)NC(C(=O)N1CCCC1C(N)=O)C(C)CC (stereo unspecified),3.18% (inactive),–
CCOC(=O)C1CCN(c2csc3ccc(C)cc3c2=O)CC1,4.08% (inactive),–
COc1ccc(CN2CC(C(=O)NC3CCCCC3)CC2=O)cc1 (stereo unspecified),1.05% (inactive),–
C#CCOCCOCCOCCNc1nc(N2CCN(C(=O)[C@H](CCC(=O)O)n3cc(CN)nn3)CC2)nc(N2CCN(C(=O)[C@H](CCC(=O)O)n3cc(CN)nn3)CC2)n1,–,inactive
CN(C)c1ccc(/C=C/C=C/c2ccnc3ccccc23)cc1,–,1.78 µM (active)
COc1ccc(S(=O)(=O)NCCCc2ccccc2)cc1,-18.6% (inactive),–
C=CCn1c2ccccc2c2nnc(SC(CC)C(=O)Nc3nc(C)c(C(=O)OCC)s3)nc21 (stereo unspecified),–,11.6 µM (active)
C/C(=N\NC(=O)CNc1cccc2ccccc12)c1ccc(Br)s1,–,11.6 µM (active)
O=C(CSc1ccc(Cl)cc1)NC1CC1,-22.6% (inactive),–
O=C(O)C1CCCN1S(=O)(=O)c1ccc(Br)cc1 (stereo unspecified),6.77% (inactive),–
COc1cccc(OC)c1CN(C)C(=O)c1cnccc1C(F)(F)F,6.45% (inactive),–
CC(C)CCNC(=O)CSc1nc2ccccc2nc1Cc1ccc(Cl)cc1,0.489% (inactive),–
CCOC(=O)N1CCN(C(=O)CN(c2ccc(C)c(C)c2)S(=O)(=O)c2ccccc2)CC1,-6.33% (inactive),–
CC(C)CCN1CCC(C)(NC(=O)c2ccccc2)C1=O (stereo unspecified),-24.9% (inactive),–
COc1ccc(CNC(=O)CSc2n[nH]c(N)n2)cc1OC,-5.36% (inactive),–
COCCNc1nnc(SCC(=O)NNC(=O)c2ccco2)s1,-0.281% (inactive),–
CCCNC(=O)NC(=O)COC(=O)CC(NC(N)=O)c1ccc(Cl)cc1 (stereo unspecified),-6.82% (inactive),–
Cc1cc([N+](=O)[O-])c(=O)[nH]c1C,-13.7% (inactive),–
CNC(=O)C(=O)N/N=C/c1ccccn1,-1.38% (inactive),–
CC1CC(C)CN(C/C=C/c2ccccc2[N+](=O)[O-])C1 (stereo unspecified),-20.7% (inactive),–
CC1CCC(N2CC(=O)N(CCC3=CCCCC3)C(c3ccc(F)cc3)C2=O)CC1 (stereo unspecified),–,13 µM (active)
Cn1cc(S(=O)(=O)N2CCC(Cc3ccccc3)CC2)c(=O)n(C)c1=O,-4.97% (inactive),–
COc1ccccc1CNS(=O)(=O)c1ccc2c(c1)NC(=O)CS2,-27.9% (inactive),–
CCNC(=O)C1CCCN(C(=O)c2cc(F)ccc2C)CC1 (stereo unspecified),-17.5% (inactive),–
O=C(NC1CCCC1)c1ccc(Br)s1,-20.1% (inactive),–

Compound,"activity change, negative = growth inhibition",Potency
C#CCOCCOCCOCCNc1nc(N2CCN(C(=O)CCCCCCCCCCNC(=O)[C@H]([C@@H](C)CC)n3cc(CCCCN=C(N)N)nn3)CC2)nc(N2CCN(C(=O)CCCCCCCCCCNC(=O)[C@H](CO)n3cc(CCCSC)nn3)CC2)n1,–,9.2 µM (active)
CCOC(=O)c1c(NC(=O)CNC2CCCc3ccccc32)sc(C(N)=O)c1C (stereo unspecified),–,23.1 µM (active)
COc1cccc2sc(N(CCCN(C)C)C(=O)C(c3ccccc3)c3ccccc3)nc12,–,20.6 µM (active)
COc1ccc(-c2cc(C(F)(F)F)nc(S(C)(=O)=O)n2)cc1OC,–,2.06 µM (active)
O=C(CCCOc1ccccc1)NNC(=O)c1ccc(Cl)cc1,1.38% (inactive),–
CCOC(=O)C1CCN(S(=O)(=O)c2ccc3c(c2)N(C(C)=O)CCO3)CC1,-14.8% (inactive),–
Cc1c(NC(=O)C(C)(C)C)cccc1-c1nc2ccccc2s1,–,13 µM (active)
Cc1ccsc1C(=O)OCC(=O)Nc1cccc(F)c1,-4.82% (inactive),–
N#Cc1c(N)nc2c3c(sc(=N)c2c1N)NC(=O)CC3c1ccccc1Cl (stereo unspecified),-88.9% (inactive),–
Cc1nc2scc(-c3cccs3)c2c(=O)n1N,0.389% (inactive),–
CCn1c(SCC(=O)Nc2ccc3c(c2)OCCO3)nnc1C(C)C,0.283% (inactive),–
COc1ccc(C(=O)NCCc2ccc(S(N)(=O)=O)cc2)cc1OC,8.22% (inactive),–
CCOC1=C2[C@H]([C@H]3C(=O)N(c4ccccc4)C(=O)[C@H]3C1)[C@@H](c1ccccc1)N(S(=O)(=O)c1ccc(C)cc1)[C@H]2c1ccccc1,-13.4% (inactive),–
O=C(COC(=O)Cc1ccccc1F)NCCc1ccccc1,4.14% (inactive),–
CCOC(=O)c1ccc2c(c1)nc(C)n2CC,-27.8% (inactive),–
S=C(NC1CCCCC1)NN1CCOCC1,-5.84% (inactive),–
CCc1ccc(CNC(=O)c2cc3cc4ccc(OC)cc4nc3o2)cc1,1.41% (inactive),–
COc1ccc(C(=O)NC2CCCc3c2cnn3-c2cccc(C)c2C)c(OC)n1 (stereo unspecified),–,10.3 µM (active)
CCN1CCN(C(C(=O)NC2CCCC2)c2cc3c(cc2[N+](=O)[O-])OCO3)CC1 (stereo unspecified),–,inactive
COc1ccc(CNS(=O)(=O)c2ccc(NC(=O)N3CCCCC3)cc2)cc1,–,18.4 µM (active)
COc1ccc(-c2c3c(=O)n(C)c(=O)n(C)c3cn2NC(C)=O)cc1,-0.679% (inactive),–
COc1ccccc1CNc1nc(Nc2ccccc2Cl)c2sccc2n1,–,9.2 µM (active)
O=C(COC(=O)c1cccnc1Cl)NC(=O)NC1CCCCC1,-26.5% (inactive),–
CCN(CC)c1ccc(/C=C/c2c(C)cnc3ccc(C)cc23)cc1,–,11.2 µM (active)
Cc1ccc(S(=O)(=O)N2CCC(C(=O)OCC(=O)N(C)c3ccccc3)CC2)cc1C,-3.59% (inactive),–
CC1(C)CCSC(/C=C/c2ccccc2)=N1,–,4.61 µM (active)

Compound,"activity change, negative = growth inhibition",Potency
Cc1cnc(CN(C)C(=O)CC2C(=O)NCCN2Cc2cccc(F)c2F)[nH]1 (stereo unspecified),2.68% (inactive),–
COC(=O)c1sc(=S)n(-c2ccc(Cl)cc2)c1C,-11.9% (inactive),–
CCOC(=O)[C@]12CCCC=C1N(CCC1=CCCCC1)C(=O)[C@H](CC(=O)N1CCOCC1)C2,-80.8% (inactive),–
CC1CCN(c2ccc(S(=O)(=O)Nc3cc(C(=O)O)cc(C(=O)O)c3)cc2[N+](=O)[O-])CC1,6.32% (inactive),–
COC(=O)CNC(=O)C(CCSC)NC(C)=O (stereo unspecified) (Ac-[ξM]-Gly-OMe),3.75% (inactive),–
COc1ccc(CNC(=O)COC(=O)C2=Cc3ccccc3OC2)cc1,5.53% (inactive),–
Cc1ccc(Cl)cc1N(C)C(=O)C1CCCN(c2ncnc3onc(-c4ccc(F)cc4)c23)C1 (stereo unspecified),–,7.31 µM (active)
O=C(NCCN1CCOCC1)c1cc(Sc2cccc(Cl)c2)nc2ccccc12,-34% (inactive),–
O=C(CCNC(=O)c1ccccc1Cl)NCc1ccco1,-9.02% (inactive),–
O=C(Nc1ccc2nc(SCC(=O)N3CCCc4ccccc43)sc2c1)c1ccc(Cl)cc1,–,5.17 µM (active)
O=C(NCCNc1ccccc1[N+](=O)[O-])c1ccccc1F,-2.38% (inactive),–
CCOC(=O)N1CCN(C(=O)CNC(=O)Cc2ccc(Cl)cc2)CC1,-8.62% (inactive),–
O=C(O)C(c1cccs1)C1(O)CCCCC1 (stereo unspecified),-2.18% (inactive),–
CC(NS(=O)(=O)c1ccc(Cl)cc1)C(=O)Nc1ccc2c(c1)OCCO2 (stereo unspecified),0.47% (inactive),–
O=C(NCCCNC(=O)NC1CCCCC1)NC1CCCCC1,-19.5% (inactive),–
COc1ccc(CCNC(=O)c2c(C)nn(-c3ccccc3)c2Cl)cc1,-17.4% (inactive),–
Cc1nn(C)cc1N1C(=O)c2cccc3c(N)ccc(c23)C1=O,2.78% (inactive),–
CC(NS(=O)(=O)c1ccccc1)c1n[nH]c(=S)n1-c1ccccc1 (stereo unspecified),2.51% (inactive),–
O=C(COC(=O)Cc1ccc(Br)cc1)Nc1ccc(N2CCOCC2)cc1,-13% (inactive),–
CCC1NC(=O)c2cccnc2-n2c1nc1ccc(C)cc1c2=O (stereo unspecified),-4.75% (inactive),–
CCOc1nc(-c2ccc(OC)cc2)ccc1-c1noc(-c2cc(OC)c(OC)c(OC)c2)n1,–,5.17 µM (active)
COc1cc(C)c(C)cc1S(=O)(=O)N1CCCc2ccccc21,–,16.4 µM (active)
CC(C)(C)C1C/C(=C/c2ccco2)C(=O)/C(=C/c2ccco2)C1 (stereo unspecified),–,23.1 µM (active)
O=C1CCC(=O)N1CCC(=O)N(C(=O)NC1CCCCC1)C1CCCCC1,3.74% (inactive),–
COc1nc(N(C)C)nc(N2CC(=O)N(CCNS(=O)(=O)c3ccc(C)cc3)C2=N)n1,17.4% (inactive),–
COc1ccccc1C1CN(CCNC(=O)C2=CCCC2)Cc2ccccc2O1 (stereo unspecified),-9.51% [at 9.04 µM] (inactive),–

Compound,"activity change, negative = growth inhibition",Potency
Cc1ccc(C(=O)N(CC(=O)NC2CCCC2)c2ccc(F)cc2)s1,-1.84% (inactive),–
COc1cc(C(=O)NCC(=O)N2CC=C(c3ccccc3)CC2)cc(OC)c1OC,–,16.4 µM (active)
O=C(NC1CCCC1)C(c1ccc(Cl)cc1)N(C(=O)c1csnn1)C1CC1 (stereo unspecified),-9.79% (inactive),–
CNC(=S)NNC(=O)c1cccn(Cc2ccccc2)c1=O,-4.14% (inactive),–
Fc1ccc(-c2csc(-c3ccc(C4SCCS4)cc3)n2)cc1F,-15.4% (inactive),–
CC(C)CC(=O)NC(=S)Nc1ccc(F)cc1F,-3.59% (inactive),–
CCCCc1ccc(S(N)(=O)=O)cc1,0.496% (inactive),–
CN1CCn2cnc(C(=O)NCC(=O)OC(C)(C)C)c2C1=O,-1.95% (inactive),–
COc1ccc(OC)c2[nH]c(=O)c(CCNC(=O)C(=O)c3c[nH]c4ccccc34)cc12,–,10.3 µM (active)
CC(C)C(=O)Nc1nnc(Sc2ccc(N(C)C)cc2)s1,-0.75% (inactive),–
CCOC(=O)/C=c1\s/c(=C\c2ccccc2OC)c(=O)n1CC(=O)N1CCOCC1,-24.5% (inactive),–
Cc1[nH]nc(SCC(=O)NCC(C)C)c1[N+](=O)[O-],2.73% (inactive),–
COC(=O)Cc1cnc(NC(=O)CSc2nc(C(C)C)cc(=O)[nH]2)s1,13.8% (inactive),–
Cc1ccc(C(=O)N2CC(=O)Nc3ccccc32)o1,-0.865% (inactive),–
O=C(Nc1ccc(F)c([N+](=O)[O-])c1)C1CCCO1 (stereo unspecified),-10.5% (inactive),–
O=C1COc2ccc(S(=O)(=O)Nc3ccc(OC(F)(F)F)cc3)cc2N1,-29.6% (inactive),–
CN(C)c1ccc(C2N(C)C(=O)c3ccccc3N2C)cc1 (stereo unspecified),-15.1% (inactive),–
CN(C)c1ccc(/C=c2\[nH]c(=O)/c(=C/c3ccc(N(C)C)cc3)[nH]c2=O)cc1,-29.3% (inactive),–
O=C(N/N=C/c1cccc(O)c1)c1cc2c(ccc3ccccc32)o1,-24.9% (inactive),–
Cc1cc(/C=C(/C#N)C(=O)Nc2ccc(Cl)cc2)c(C)n1-c1cccnc1,-22% (inactive),–
CCOC(=O)N1CCN(Cc2nc3cc(NC(C)=O)ccc3n2C)CC1,-0.461% (inactive),–
COc1cc(SC)ccc1C(=O)N(Cc1ccccc1)c1ccccc1,-29.6% (inactive),–
NS(=O)(=O)c1ccc(NC(=O)/C=C/c2ccccc2Cl)cc1,-4.03% (inactive),–
